Records with an inconclusive call do not appear. Activity calls are given as the source filed them. Calls come from the whole dose curve; as a rule, active = well fitted cell-killing curve with a large enough effect in the repeat runs; inconclusive = weak or mixed curves; inactive = flat fitted curve, though single readings scatter.
Test: qHTS assay to identify small molecule antagonists of the estrogen receptor beta (ER-beta) signaling pathway - cell viability counter screen (AID 1259382); note: nearly all actives have a fitted effect of over 55% in size
Details: ER-beta-UAS-bla HEK293T viability, CellTiter-Glo luminescence, 16 h; series mostly up to 92.4 µM
Source text: U.S. Tox21 Program National Center for Advancing Translational Sciences [NCATS] NIH Chemical Genomics Center [NCGC] U.S. Environmental Protection Agency [EPA] National Institutes of Environmental Health Sciences [NIEHS] National Toxicology Program [NTP] U.S. Food and Drug Administration [FDA] Tox21 Assay Overview: Estrogen receptor (ER), a nuclear hormone receptor, plays an important role in development, metabolic homeostasis and reproduction. Two subtypes of ER, ER-alpha and ER-beta, have similar expression patterns with some uniqueness in both types. Endocrine disrupting chemicals (EDCs) and their interactions with steroid hormone receptors like ER causes disruption of normal endocrine function. To identify the compounds that inhibit ER signaling, an ER-beta-UAS-bla GripTite cell line (Life Technologies, Madison, WI, USA) containing a beta-lactamase reporter gene under the control of an UAS response element was used to screen Tox21 10K compound library. The cytotoxicity of the Tox21 compound library against the ER-beta-bla cell line was tested in parallel by measuring the cell viability using CellTiter-Glo assay in the same wells.
Tox21 Assay Protocol Summary: ER-beta-UAS-bla HEK293T cells were dispensed at 2,000 cells/4 uL of assay medium containing 2% charcoal stripped FBS per well into black wall/clear-bottom 1536-well plates using a Multidrop Combi (ThermoFisher Scientific, Waltham, MA) dispenser. After the assay plates were incubated at a 37C and 5% CO2 for 6 hr, 23 nL of compounds dissolved in DMSO, positive controls or DMSO only was transferred to the assay plate by a Pintool station (Kalypsys, San Diego, CA), followed by addition of 1 uL (1nM as final concentration) of 17-beta-estradiol (E2) in assay medium using a Flying Reagent Dispenser (FRD, Aurora Discovery, San Diego, CA). The plates were incubated at 37C and 5% CO2 for 16 hr. Then 1 uL of LiveBLAzer B/G FRET substrate was added using a Flying Reagent Dispenser, the plates were incubated at room temperature for 2 hours, and fluorescence intensity was measured by an Envision plate reader (PerkinElmer, Shelton, CT). For cell viability readout that measures cytotoxicity, 4 uL/well of CellTiter-Glo reagent was added into the assay plates using a FRD. After 30 min incubation at room temperature, the luminescence intensity in the plates was measured using a ViewLux (PerkinElmer) plate reader.

Q: For `CCOC(=O)CN1CCCC1=O`, which outcome is on record?
A: inactive

Q: Which outcome does the source give for `CCCOc1ccc(C(=O)OCCN(CC)CC)cc1N` here?
A: inactive

Q: For `O=C(O)P(=O)(O)O`, which outcome is on record?
A: inactive

Q: Which outcome does the source give for `C=CCCCCCCCCOC(C)=O` here?
A: inactive

Q: For `CCCCCC(=O)CC`, which outcome is on record?
A: inactive

Q: Which outcome does the source give for `Clc1ccc2c(c1)Nc1ccccc1S2` here?
A: inactive

Q: Which outcome does the source give for `Cc1cc(C)c(N)c(Cl)c1` here?
A: inactive

Q: With `CCCCNCC` as the compound, how does the outcome read?
A: inactive

Q: For `COc1ccc(Cl)cc1C`, which outcome is on record?
A: inactive

Q: Which outcome does the source give for `CCCCCCCC(=O)N(C)C` here?
A: inactive

Q: For `COC(=O)N/N=C/c1c[n+]([O-])c2ccccc2[n+]1[O-]`, which outcome is on record?
A: inactive

Q: With `CCc1ccc(CC)cc1` as the compound, how does the outcome read?
A: inactive

Q: With `CC(C)C(=O)Nc1cccc(C2CN3CCSC3=N2)c1` (stereo not given) as the compound, how does the outcome read?
A: inactive

Q: With `CCOC(=O)[C@H](CCc1ccccc1)N[C@H]1CS[C@H](c2cccs2)CN(CC(=O)O)C1=O` as the compound, how does the outcome read?
A: inactive

Q: For `COc1ccc2cc(CCC(C)=O)ccc2c1`, which outcome is on record?
A: inactive

Q: With `Cc1cc(N)no1` as the compound, how does the outcome read?
A: inactive

Q: Which outcome does the source give for `C=CCN(CC=C)CC=C` here?
A: inactive

Q: For `Cc1ccc(S(=O)(=O)NC(=O)NN2CC3CCCC3C2)cc1` (stereo not given), which outcome is on record?
A: inactive

Q: With `OCCC(F)(F)C(F)(F)C(F)(F)C(F)(F)C(F)(F)C(F)(F)F` as the compound, how does the outcome read?
A: inactive

Q: With `O=C1CC2(CCCC2)CC(=O)N1CCNCC1COc2ccccc2O1` (stereo not given) as the compound, how does the outcome read?
A: inactive

Q: Which outcome does the source give for `COC(=O)c1c(C)cc(O)c(C)c1O` here?
A: inactive

Q: Which outcome does the source give for `O=C(O)/C=C(\CC(=O)O)C(=O)O` here?
A: inactive

Q: Which outcome does the source give for `CCO[Si](CC(C)C)(OCC)OCC` here?
A: inactive

Q: With `CCCCc1ccc(Cl)cc1` as the compound, how does the outcome read?
A: inactive

Q: Which outcome does the source give for `CN1CCN(C(=O)C2CCCCC2)CC1` here?
A: inactive

Q: For `Cc1cc(C)c(C)c(C)c1`, which outcome is on record?
A: inactive

Q: With `CSC(=O)c1cccc2nnsc12` as the compound, how does the outcome read?
A: inactive

Q: For `Cc1ccc(OC(=O)CC(C)C)cc1`, which outcome is on record?
A: inactive

Q: For `CC(C)OC(=O)C(C(=O)OC(C)C)=C1SC=CS1`, which outcome is on record?
A: inactive

Q: With `COC(=O)c1ccc(C(=O)O)cc1` as the compound, how does the outcome read?
A: inactive

Q: Which outcome does the source give for `CCCCCCC(=O)c1ccccc1` here?
A: inactive

Q: With `CC(C)(C)c1ccc(C(=O)CCCCl)cc1` as the compound, how does the outcome read?
A: inactive

Q: For `CCOC(=O)c1ccc(N(C)C)cc1`, which outcome is on record?
A: inactive

Q: With `CCCCCCCCS(=O)(=O)O` as the compound, how does the outcome read?
A: inactive

Q: With `CCc1ncc(C)[nH]1` as the compound, how does the outcome read?
A: inactive

Q: Which outcome does the source give for `O=C1CCCc2c(O)cccc21` here?
A: inactive

Q: With `CC(C)CC(O)Cc1ccccc1` (stereo not given) as the compound, how does the outcome read?
A: inactive

Q: Which outcome does the source give for `Cc1ccc2ccccc2n1` here?
A: inactive

Q: Which outcome does the source give for `CC[N+](C)(CC)CC` here?
A: inactive

Q: With `Cc1nc2ccc(Cl)cc2[nH]1` as the compound, how does the outcome read?
A: inactive

Source: PubChem BioAssay (Tox21)
